Results from PubChem BioAssay AID1903 (Southern Research Specialized Biocontainment Screening …, 2009).
About 1,200 (0.39%) of roughly 310,000 compounds were called active. The rule behind the calls is not given here. Only a sample is shown. Measured potencies and affinities stand elsewhere.

Target: Large T antigen (Simian virus 40) (UniProt P03070)
Assay: TAg ATPase/helicase activity blockers – biochemical (AID 1903)
Conditions: SV40 large T antigen ATPase/helicase inhibition assay; at 20 µM; stronger effect = higher value

Large T antigen (Simian virus 40), sequence (P03070 whole entry, looked up): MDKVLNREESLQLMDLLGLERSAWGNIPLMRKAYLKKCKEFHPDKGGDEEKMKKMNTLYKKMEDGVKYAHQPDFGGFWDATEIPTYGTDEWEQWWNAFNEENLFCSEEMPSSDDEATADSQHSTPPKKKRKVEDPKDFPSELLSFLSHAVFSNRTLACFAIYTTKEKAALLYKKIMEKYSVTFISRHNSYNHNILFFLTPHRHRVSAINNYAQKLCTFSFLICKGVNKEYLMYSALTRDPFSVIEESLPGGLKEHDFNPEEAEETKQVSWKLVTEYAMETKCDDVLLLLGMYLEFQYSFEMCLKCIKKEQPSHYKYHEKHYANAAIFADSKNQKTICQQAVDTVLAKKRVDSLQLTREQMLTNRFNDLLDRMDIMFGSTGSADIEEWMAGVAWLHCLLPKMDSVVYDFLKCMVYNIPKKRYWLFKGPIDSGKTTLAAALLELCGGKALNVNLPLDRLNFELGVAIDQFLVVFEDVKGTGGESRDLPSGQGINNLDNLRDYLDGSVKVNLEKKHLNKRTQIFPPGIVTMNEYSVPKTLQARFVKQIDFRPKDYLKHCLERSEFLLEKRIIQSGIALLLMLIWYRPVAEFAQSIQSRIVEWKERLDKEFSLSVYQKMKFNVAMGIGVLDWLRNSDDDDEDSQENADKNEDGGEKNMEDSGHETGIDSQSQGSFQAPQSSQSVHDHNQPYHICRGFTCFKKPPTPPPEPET

inhibition, inactive:
COc1ccc2sc(C)[n+](C)c2c1 11.2%
CC[n+]1c(C)sc2cc(OC)ccc21 8.13%
Cn1c(SCC(=O)Nc2ccc3c(c2)OCCO3)nnc1-c1cccnc1 -0.17%
COc1ccccc1N1CCN(/N=C/c2cccc(O)c2)CC1 7.2%
COc1ccc(/C=N/N2CCN(c3ccccc3OC)CC2)cc1OC 6.87%
Fc1ccc(C2=Nn3c(nnc3-c3ccco3)SC2)cc1 9.39%
c1ccc(C2=Nn3c(nnc3-c3ccco3)SC2)cc1 10.2%
CN1N=C(C(=O)N2CCCC(C(=O)c3cccc(C(F)(F)F)c3)C2)CCC1=O (stereo unspecified) 2.73%
CCOc1ccccc1/C=N/n1c(COc2ccccc2)n[nH]c1=S 14.8%
O=c1/c(=C/c2ccc(O)c([N+](=O)[O-])c2)sc2nc3ccccc3n12 9.09%
CCN(CC)c1ccc(/C=c2\sc3nc4ccccc4n3c2=O)c(O)c1 11.3%
O=C(O)COCC(=O)Nc1ccc(-n2cnnn2)cc1 3.06%
C/C(=N\NC(=O)c1cccc(N/N=C(\C)c2ccc([N+](=O)[O-])cc2)c1)c1ccc([N+](=O)[O-])cc1 7.03%
C/C(=N\NC(=O)Cn1cc([N+](=O)[O-])cn1)c1ccco1 -0.91%
C/C(=N\NC(=O)Cn1nc(C)c([N+](=O)[O-])c1C)c1ccc(O)cc1 34.5%
C/C(=N\NC(=O)c1ccc([N+](=O)[O-])cc1)c1cccc([N+](=O)[O-])c1 6.04%
CC1(C)C2CCC(C2)C1(C)NC(=O)CNCc1cccs1 (stereo unspecified) 5.5%
Cc1cccc(CS(=O)(=O)Cc2ccc(C(=O)NC(C)c3ccccc3)o2)c1 (stereo unspecified) 2.72%
Cc1onc(-c2ccccc2)c1C(=O)Nc1ccc(S(=O)(=O)N2CCCC2)cc1 4.98%
COc1cc(/C=C/C(=O)CC(=O)/C=C/c2ccc(O)c(OC)c2)ccc1O 17.5%
N#C/C(=C\c1cccc(O)c1)C(=O)N1CCCCC1 13.5%
COc1ccc(C=C(C(C)=O)C(C)=O)cc1OC 16.2%
N#C/C(=C\c1ccc(O)c(Br)c1)C(=O)N1CCCCC1 9.59%
CC(=O)C1C(c2ccncc2)NC(=O)NC1(O)C(F)(F)F (stereo unspecified) 18.7%
Cn1/c(=N/NC(=O)c2ccccc2Br)sc2ccccc21 5.44%
CCOCCn1c(=NC(=O)CSCC(=O)Nc2cc(C)on2)sc2cc(OC)ccc21 -3.67%
